Screening data from PubChem BioAssay.
JMJD2A Tudor – qHTS Assay for Inhibitors of JMJD2A-Tudor Domain; Lysine-specific demethylase 4A (Homo sapiens), O75164; AlphaScreen JMJD2A-Tudor / H3K4me3 peptide binding; Potency, µM (titrated, usually from 114 µM), inactives show at the highest dose activity change, negative = inhibition, actives largely listed as inhibitors; actives 4.4% (n = 390,000); also: potency is read from the fitted curve at half-maximal effect; % is scaled to controls: 0 for no effect and ±100 for the full control effect; nearly all actives have a fitted effect of over 50% in size
BAZ2B block – qHTS Assay for Inhibitors of BAZ2B | actives 4.4% (n = 360,000) | Bromodomain adjacent to zinc finger domain protein 2B (Homo sapiens), Q9UIF8 | Potency, µM (top dose mostly 114 µM), inactives show at the top dose activity change, negative = inhibition, actives largely listed as inhibitors | AlphaScreen BAZ2B-H3K14Ac peptide displacement; also: potency is read from the fitted curve at half-maximal effect; % is scaled to controls: 0 for no effect and ±100 for the full control effect; nearly all actives have a fitted effect of over 60% in size
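AlphaScreen displacement of biotin-H3(5-23)K14Ac peptide (50 nM final) from BAZ2B (50 nM final) in PBS pH 7.4, 0.01% Tween-20; complex preformed 30 min RT, then compounds (top 110 uM) 30 min RT, beads 20 min dark.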
PI5P4Ka inh – qHTS for Inhibitors of phosphatidylinositol 5-phosphate 4-kinase (PI5P4K); Phosphatidylinositol 5-phosphate 4-kinase type-2 alpha (Homo sapiens), P48426; PI5P4Kalpha enzyme, ADP-Glo luminescence, 60 min; stronger effect = lower value; max response, %; actives 1.2% (n = 330,000); AID 652105, 2013; active = max response of -50% or lower; inconclusive = between -30% and -50%; inactive = -30% or higher; also: value at the top dose of about 77 µM; % is scaled to controls: 0 for no effect and ±100 for the full control effect
Target sequence (P48426 whole entry, looked up): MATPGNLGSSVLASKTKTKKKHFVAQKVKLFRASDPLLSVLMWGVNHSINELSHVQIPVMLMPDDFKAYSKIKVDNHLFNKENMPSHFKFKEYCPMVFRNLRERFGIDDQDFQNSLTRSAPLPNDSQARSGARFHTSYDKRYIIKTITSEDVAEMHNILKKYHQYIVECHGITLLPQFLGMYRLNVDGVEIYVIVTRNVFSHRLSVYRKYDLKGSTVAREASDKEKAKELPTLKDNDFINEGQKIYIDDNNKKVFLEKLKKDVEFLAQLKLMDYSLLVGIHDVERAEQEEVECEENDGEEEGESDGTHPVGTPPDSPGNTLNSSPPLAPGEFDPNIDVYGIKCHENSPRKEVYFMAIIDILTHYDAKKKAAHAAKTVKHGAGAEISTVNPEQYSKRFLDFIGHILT
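PI5P4Kalpha ADP-Glo assay; 5 microM ATP final; 60 min RT reaction; HEPES pH 7.4/EGTA/CHAPS, 5% DMSO; controls lacking substrate or enzyme; luminescent end-point.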
HP1b chromo inh – HTS for Inhibitors of HP1-beta Chromodomain Interactions with Methylated Histone Tails; Chromobox protein homolog 1 (Homo sapiens), P83916; AlphaScreen HP1-beta / biotin-H3K9me3 peptide binding; Potency, µM (series often up to 114 µM), inactives show at the top dose activity change, negative = inhibition, most hits filed as inhibitors; actives 0.56% (n = 390,000); AID 540317, 2011; also: potency is read from the fitted curve at half-maximal effect; nearly all actives have a fitted effect of over 70% in size
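AlphaScreen: HP1-beta (50 nM) preformed 30 min with biotin-H3(1-18)K9me3 peptide (50 nM) in PBS pH 7.4, 0.01% Tween-20. Compound added for 30 min at RT, then streptavidin donor/nickel chelate acceptor beads (10 ug/mL) for 30 min.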
G9a block – qHTS Assay for Inhibitors of Histone Lysine Methyltransferase G9a; G9a H3K9 monomethylation, AlphaScreen, 2 h; Potency, µM (titrated, usually from 102 µM), without a hit: top-dose activity, negative = inhibition, actives largely listed as inhibitors; actives 8.8% (n = 350,000); AID 504332, 2011; Histone-lysine N-methyltransferase EHMT2 (Homo sapiens), Q96KQ7; also: potency is read from the fitted curve at half-maximal effect; % is scaled to controls: 0 for no effect and ±100 for the full control effect; nearly all actives have a fitted effect of over 75% in size
Target sequence (Q96KQ7 913-1193 limits assumed): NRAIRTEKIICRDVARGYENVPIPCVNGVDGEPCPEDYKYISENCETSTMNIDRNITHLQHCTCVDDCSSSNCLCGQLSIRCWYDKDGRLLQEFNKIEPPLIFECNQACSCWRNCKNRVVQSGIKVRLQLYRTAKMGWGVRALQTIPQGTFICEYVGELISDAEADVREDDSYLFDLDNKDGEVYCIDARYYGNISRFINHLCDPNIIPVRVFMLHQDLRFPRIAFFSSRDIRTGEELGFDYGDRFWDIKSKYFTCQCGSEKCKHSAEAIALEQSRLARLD
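Using a bead-based AlphaScreen, monomethylated H3K9 product from 2 h room-temperature reactions (G9a 20 nM, peptide 500 nM, SAM 20 uM) was detected with 0.5 ug/mL rabbit anti-H3K9me1 antibody.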
PLK1 PBD inh – qHTS for Inhibitors of PLK1-PDB (polo-like kinase 1 - polo-box domain): Primary Screen; Potency, µM, for inactives: max response, negative = inhibition, hits mostly inhibitors; Plk1 PBD binding of FITC phosphopeptide, fluorescence polarization; actives 2.8% (n = 360,000); Serine/threonine-protein kinase PLK1 (Homo sapiens), P53350; AID 720504, 2013; also: potency is read from the fitted curve at half-maximal effect; series mostly up to about 57 µM; % is scaled to controls: 0 for no effect and ±100 for the full control effect; nearly all actives have a fitted effect of over 65% in size
* hit, by the source's call; ? = inconclusive; . = no result given; [ ] = remark or other dose. Most compounds without a hit are left out; they make up all but 12% or so of the library. Unless noted, calls follow the shape of the dose curve; as a rule, active = well fitted curve in the direction sought with a large enough effect; inconclusive = small, poorly fitted or top-dose-only effect, or another doubt; inactive = no such curve, though single readings can be large; an effect the other way counts as inactive or inconclusive.

SMILES	JMJD2A Tudor	BAZ2B block	PI5P4Ka inh	HP1b chromo inh	G9a block	PLK1 PBD inh
CCOc1cc(/C=C\c2[nH]c(=O)[nH]c(=O)c2[N+](=O)[O-])ccc1OC(C)CC (configuration not stated)	-31.0%	1.7%	.	-8.7%	20.4%[12.7 µM]	-20.1%
CCc1ccc(OCCCC(=O)Nc2ccc(N3CCOCC3)cc2)cc1	-25.2%	-0.8%	-0.6	11.9%	.	-28.6%
COC(=O)Cc1cc(=O)n2[nH]cnc2n1	-11.0%	79.4µM*	-7.7	13.2%	-32.7%[0.501 µM]	-3.8%
O=C1c2cccnc2C(O)N1C1CCCCC1 (configuration not stated)	-10.9%	-2.9%	.	58.2%	-18.5%	-1.0%
CN(CC(=O)NCc1ccccn1)S(=O)(=O)c1ccc(F)cc1	1.1%	5.0%	5.2	47.6%	26.4%	-23.4%
CSc1nsc(SC)c1C(=O)Nc1ccc(C)cc1	-11.7%	?	-0.8	22.7%	25.1µM*	-6.9%
C#CCOCCOCCOCCNc1nc(N2CCN(C(=O)[C@H]([C@@H](C)CC)n3cc(CCCN=C(N)N)nn3)CC2)nc(N2CCN(C(=O)[C@H]([C@@H](C)CC)n3cc(CCCN=C(N)N)nn3)CC2)n1	.	?	.	.	20µM*	.
Cc1ccc(C(=O)N2CCN(Cc3cc(=O)n4nc(-c5ccccc5)sc4n3)CC2)cc1	-2.3%	-10.0%	.	21.7%[57 µM]	-10.8%[59 µM]	.
Oc1ccc(C(O)CNCCCCCCNCC(O)c2ccc(O)c(O)c2)cc1O (configuration not stated)	.	.	.	.	-40.5%[12.7 µM]	.
Cc1ccccc1OC[C@H](O)CO	.	.	.	.	21.7%[21.5 µM]	.
COc1ccc(OC)c(NC(=O)Nc2nnc(N3CCC(C)CC3)s2)c1	?	?	1.8	6.3%	50.1µM*	4.6%
O=C(Nc1ccc2c(c1)CCC2)c1cnc(Cl)c(Cl)c1	-28.5%	1.8%	-16.7	5.5%	-3.2%	21.2µM*
COc1ccc(NC(=S)N2CCN(Cc3ccco3)CC2)c(OC)c1	-12.4%	-0.7%	0.4	20.5%	-9.7%[59 µM]	-8.6%
COc1cc(/C=N/NC(=O)CCc2ccccc2)ccc1O	12.6%[57.1 µM]	-20.3%	8.4	28.1%	0.2%[12.7 µM]	-9.7%
COc1ccc(CN2CCN(CCCc3ccccc3)C(CCO)C2)c(OC)c1 (configuration not stated)	-22.6%	0.5%	-2.6	16.4%	11.6%	-10.5%
Nc1nc(-c2ccc([N+](=O)[O-])cc2)cs1	-13.6%	1.0%	-5.8	15.9%	50.1µM*	-11.1%
COc1ccc(CC(=O)NC(C)c2nnc(SCC(=O)Nc3ccccc3)n2C)cc1 (configuration not stated)	-4.3%	-24.5%	3.1	35.3%	-5.0%	-0.5%
COc1ccc(OC)c(CCNC(=O)c2cc3cccc4c3n2CC(C)S4)c1 (configuration not stated)	-31.7%	-37.6%	.	24.9%	?	.
Cc1noc(C)c1-c1ccc2ncnc(NCc3ccccc3Cl)c2c1	-23.4%	.	.	.	.	.
Cc1c(C#N)c2ccccc2n1CC(=O)N1CCCC1	79.4µM*	31.6%	-8.4	?	21.0%[12.7 µM]	29.9µM*
COc1cc(CN2CCN(CCCc3ccccc3)C(CCO)C2)cc(OC)c1O (configuration not stated)	-9.2%	4.1%	2.5	22.6%	39.8µM*	-24.6%
Cc1cc(N2CCN(c3ccc(C(F)(F)F)cc3[N+](=O)[O-])CC2)c2ccccc2n1	44.7µM*	25.1µM*	6.0	-26.1%	.	1.0%
CCN(CC)C(=O)CSc1nc2c(sc(=S)n2-c2ccccc2)c(=O)n1-c1ccc(OC)c(OC)c1	-25.1%	-2.1%	5.9	36.0%	-2.4%	-2.3%
COC(=O)c1c(=O)n(O)c2ccc(OC)cc2[n+]1[O-]	?	?	-13.0	15.5%	31.6µM*	-16.2%
N#CCCCN1C(=O)C(O)(CC(=O)c2ccc3c(c2)OCCO3)c2ccccc21 (configuration not stated)	-16.8%	8.4%	-9.7	16.6%	35.5µM*	-4.9%
SMILES	JMJD2A Tudor	BAZ2B block	PI5P4Ka inh	HP1b chromo inh	G9a block	PLK1 PBD inh
CCC(CO)Oc1cc(NCc2ccccc2Cl)c2ncn(C(C)C)c2c1 (configuration not stated)	50.1µM*	?	-2.7	-22.5%	-11.6%[2.33 µM]	-16.5%
COc1ccc(-c2nnc(OCc3nc4ccccc4n3C)c3ccccc23)cc1	50.1µM*	-35.4%	-22.0	2.8%	-1.5%[59 µM]	18.9µM*
CN1CC[n+]2cnc3ccccc3c21	-5.2%	-14.5%	.	16.1%	2.51µM*	-0.1%
O=C(/C=C/c1ccccc1Cl)Nc1ccc2c(c1)C(=O)NC2=O	?	70.8µM*	-25.7	?	25.1µM*	?
CC(=O)c1ccc(NC(=O)CCc2c(C)nn(-c3ccc(N4CCOCC4)nn3)c2C)cc1	?	?	-8.3	5.1%	16.0%[59 µM]	21.2µM*
NNC(=S)Nc1cccc(-c2n[nH]c(=S)o2)c1	?	-28.0%	-75.9*	-0.2%	3.16µM*	-20.8%
Cc1cc(=O)c2c(O)cc(O)c(C)c2o1	.	.	.	.	-15.9%[2.33 µM]	.
Cc1oc(-c2ccccc2Cl)nc1CS(=O)(=O)CC(=O)NCc1ccc(F)cc1	-6.0%	-5.0%	.	34.1%	5.4%[59 µM]	.
CCN1CCN(c2ncc3c(n2)CCN(Cc2ccc(C)s2)C3)CC1	79.4µM*	?	.	-19.8%	?	.
O=C1Cc2cc(S(=O)(=O)N3CCN(c4ccccc4)CC3)ccc2N1	-11.8%	-26.9%	-1.0	22.6%	?	-12.3%
C=C(C)CN1C(=O)C(O)(CC(=O)c2ccc3c(c2)OCCO3)c2ccccc21 (configuration not stated)	-8.0%	3.2%	2.5	25.0%	3.8%[12.7 µM]	-6.7%
CCOC(=O)C1=NNC(C(=O)c2ccccc2)C1c1ccc(C)cc1 (configuration not stated)	-20.3%	-21.1%	1.6	20.0%	-3.0%	0.9%
Cc1ccn2c(=O)cc(C)nc2c1	-10.4%	-13.4%	-6.8	15.4%	-29.2%	-9.6%
COc1ccc(C(CNC(=O)C(Cc2ccccc2)NC(N)=O)N(C)C)cc1 (configuration not stated)	-9.7%	-14.6%	3.2	27.6%	39.8µM*	-12.7%
O=C(OCn1ncc(Cl)c(Cl)c1=O)c1cccc(C(F)(F)F)c1	24.1%	-35.3%	.	38.6%	?	?
Cc1ccccc1NC(=O)Cn1c(=O)n(CCCCCC(=O)NCc2ccc3c(c2)OCO3)c(=O)c2sccc21	-16.4%	-3.2%	.	14.9%	10.3%[59 µM]	.
CC/C(=C\c1oc2cc3ccccc3cc2[n+]1CC)Nc1ccccc1	-17.3%	79.4µM*	0.1	42.5%	5.62µM*	-26.7%
CCn1c(C)c(C)c2cc(C(=O)NCC(C)c3ccccc3)ccc21 (configuration not stated)	?	-37.4%	.	-8.1%	-33.1%[59 µM]	.
